# Shown is part of a subset that was picked to be rich in hits.
# FBPA Giardia inh = qHTS Assay for Inhibitors of Fructose-1,6-bisphosphate Aldolase from Giardia Lamblia; A8B2U2; 290,000 compounds, 0.71% hits; purified Giardia FBPA; AID 2451, 2010; Potency, µM (doses to about 59.6 µM), usual class: inhibitors; note: nearly all actives have a fitted effect of over 55% in size
# Target sequence (A8B2U2 whole entry, looked up): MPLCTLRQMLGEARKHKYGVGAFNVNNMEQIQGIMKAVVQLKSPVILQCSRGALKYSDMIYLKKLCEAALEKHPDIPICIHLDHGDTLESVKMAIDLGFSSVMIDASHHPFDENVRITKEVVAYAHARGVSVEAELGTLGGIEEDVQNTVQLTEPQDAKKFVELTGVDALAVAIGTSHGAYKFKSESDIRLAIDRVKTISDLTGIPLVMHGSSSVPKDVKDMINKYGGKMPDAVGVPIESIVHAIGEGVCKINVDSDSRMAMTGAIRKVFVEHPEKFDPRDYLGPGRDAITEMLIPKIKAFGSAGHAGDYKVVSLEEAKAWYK
#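 Giardia FBPA (40 nM reagent) was preincubated 10 min at RT with compound (up to 57.5 uM final), then substrate plus GAPDH/TPI/NAD/arsenate coupling system with diaphorase/resazurin was added; resorufin fluorescence (525/598 nm) was read after 20 min.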
# Shiga toxin inh = A qHTS for Small Molecule Inhibitors of Shiga Toxin; Vero cells, Shiga toxin protein synthesis inhibition reporter; inhibition, % at 38.7 µM; 290,000 compounds, 9.2% hits; AID 2315, 2010; in the data active = inhibition mostly above about 28%, no sharp cut-off; inactive = mostly below about 43%
# Cycloheximide cs = Cycloheximide Counterscreen for Small Molecule Inhibitors of Shiga Toxin | 300,000 compounds, 12% hits | AID 2314, 2010 | cell reporter, cycloheximide protein synthesis inhibition counterscreen | max response, %; in the data active = max response mostly above about 13%, no sharp cut-off; inactive = mostly below about 14%; note: read at 38.3 µM for the half of the compounds with a filed dose
# LmPK inhibitor = qHTS Assay for Inhibitors of Leishmania Mexicana Pyruvate Kinase (LmPK); Potency, µM (top dose mostly 57.5 µM), most hits filed as inhibitors; Q27686; purified LmPK, Kinase-Glo ATP luminescence, 1 h; 290,000 compounds, 0.37% hits
#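 Purified LmPK (0.1 nM) with 0.5 mM PEP and 0.1 mM ADP in imidazole buffer pH 7.2 with MgCl2/KCl, 1 h at room temperature. ATP formed was read by luciferase luminescence and normalized to no-enzyme and uninhibited controls.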
# Tb PYK inh = qHTS of Trypanosoma Brucei Inhibitors | Potency, µM (top dose mostly 76.8 µM), actives largely listed as inhibitors | pyruvate kinase (Trypanosoma brucei), Q57TT1 | 410,000 compounds, 0.12% hits | TbPYK enzyme, Kinase-Glo Plus ATP luminescence, 45 min | AID 624173, 2012; note: nearly all actives have a fitted effect of over 50% in size
#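 Readout: single end-point luminescence (Kinase-Glo Plus, 10 min). Reaction conditions were TbPYK/substrate plus 130 uM ADP, 45 min at RT, pH 7.2 TEA buffer. No-enzyme wells served as controls, and data were normalized before concentration-response fitting.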
# Sm TGR inh = qHTS Assay for the Inhibitors of Schistosoma Mansoni Peroxiredoxins; Potency, µM (series often up to 114 µM), most hits filed as inhibitors; purified TGR, DTNB reduction, TNB absorbance 405 nm; AID 485364, 2010; 360,000 compounds, 3% hits; Schistosoma mansoni thioredoxin glutathione reductase (TGR), Q962Y6; note: nearly all actives have a fitted effect of over 60% in size
#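 Kinetic colorimetric format: TGR-catalysed, NADPH-driven DTNB reduction monitored via TNB absorbance. Enzyme dispensed at 20 nM; compound exposure 15 min at room temperature before reaction start.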
# Numbers stand for hits; . = inactive; ? = inconclusive; / = no result shown. Unless noted, calls come from the whole dose curve; as a rule, active = well fitted curve in the direction sought with a large enough effect; inconclusive = small, poorly fitted or top-dose-only effect, or another doubt; inactive = no such curve, though single readings can be large; an effect the other way counts as inactive or inconclusive.
SMILES,FBPA Giardia inh,Shiga toxin inh,Cycloheximide cs,LmPK inhibitor,Tb PYK inh,Sm TGR inh
Cc1ccc(/C=N/NC(=O)c2cccs2)s1,.,85,52,.,.,.
Cc1ccc2ncc(C(=O)NCCc3ccc(S(N)(=O)=O)cc3)c(=O)n2c1,/,/,/,/,.,.
COc1ccc(CCNC(=O)C(=O)c2cn(CC(=O)N3CCCC3)c3ccccc23)cc1,/,/,/,/,.,/
N=c1c(S(=O)(=O)c2ccccc2)cc2c(=O)n3ccccc3nc2n1Cc1ccco1,.,.,.,.,.,?
O=C1/C(=C\c2ccco2)NC(=S)N1c1ccccc1,.,.,18,.,.,.
N#CC1=C(N)N(c2ccc(Br)cc2)C2=C(C(=O)CCC2)C1c1cccnc1 (configuration not stated),?,.,.,.,.,40µM
Cc1cc(C)c2nc(NC(=O)c3ccco3)sc2c1,.,51.4,31.0,.,.,.
C/C(=N\NC(=O)c1ccc2c(c1)OCO2)c1ccc(NS(C)(=O)=O)cc1,/,/,/,/,.,/
Cc1cccc(-n2ncc3c(N4CCC5(CC4)OCCO5)ncnc32)c1,.,.,13,.,.,.
O=C(Nc1ccccc1F)c1ccc(OCc2ccccc2)cc1,.,86,49,.,.,.
CC(=O)Nc1cccc(NC(=O)Cc2cccs2)c1,.,.,.,.,.,?
Cc1oncc1C(=O)Nc1ccc2ccccc2c1,.,89,34,.,.,.
O=C(Cc1ccc(-n2cccc2)cc1)N1CCc2ccccc21,.,.,20,.,.,.
O=C(c1cc2ccccc2oc1=O)N1CCOCC1,.,72.5,38.7,.,.,.
Brc1ccc2nc(C3CCCCC3)c(Cc3ccccc3)n2c1,/,/,/,/,.,/
O=C(CSc1nc(-c2ccc(F)cc2)[nH]c1-c1ccc(F)cc1)Nc1ccc2c(c1)OCCO2,/,/,/,/,.,.
Cc1cc(N)ccc1N=Nc1c(C)n(C)n(-c2ccccc2)c1=O,.,.,31,.,.,.
O=C(/C=C/c1ccc(Br)o1)NC(c1ccccc1)c1ccccc1,.,.,.,.,.,44.7µM
CCOc1ccc(N(CC(=O)Nc2ccc(Cl)cc2)S(C)(=O)=O)cc1,/,/,/,/,.,/
O=C(Nc1nc2ccccc2[nH]1)c1ccccc1[N+](=O)[O-],.,51,35,.,.,.
O=c1n(Cc2ccccc2Cl)nc2n1-c1ccccc1SC2,.,40,48,.,.,.
O=C(NCCNCc1cccs1)c1ccccc1F,.,.,.,.,.,.
COc1ccc(/C=N/NC(=O)c2ccc(COc3cccc4cccnc34)cc2)cc1OC,.,.,.,.,.,.
Cc1nn2cc(-c3cccc(Cl)c3)cnc2c1Br,.,56.2,.,.,.,.
CCCOC(=O)c1cccc(NC(=O)c2c(-c3ccccc3Cl)noc2C)c1,/,/,/,/,.,.
SMILES,FBPA Giardia inh,Shiga toxin inh,Cycloheximide cs,LmPK inhibitor,Tb PYK inh,Sm TGR inh
O=C(/C=C/Nc1ccc(F)cc1)c1cccs1,/,/,/,/,.,/
O=C(N/N=C/c1ccncc1)c1ccccc1[N+](=O)[O-],.,.,.,.,.,.
COc1ccc(CNC(=O)C(=O)c2cn(CC(=O)N3CCOCC3)c3ccccc23)cc1,/,.,.,.,.,.
Cc1cc(C)n2nc(-c3ccsc3-n3c(C)ccc3C)cc2n1,.,.,.,.,.,3.5µM
O=C1N=c2ccccc2=C1c1sc(Nc2ccc(O)cc2)nc1O,?,64,.,.,.,.
Nc1ccc(NC(=O)Nc2ccc(N)cc2)cc1,.,29,17,.,.,.
CCOC(=O)c1cc(OC(=O)Cc2ccc(OC)c(S(=O)(=O)N3CCOCC3)c2)cc(C(=O)OCC)c1,/,/,/,/,.,/

# Screens: PubChem, National Center for Advancing Translational Sciences (NCATS)
